Our source for the viability values is PubChem BioAssay.

The test can be described thus: Her2 expression decrease, cell viability multiplex – SKBR3 breast tumor cells, AlphaScreen, ATP viability, primary screen (AID 461).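 Note: percent of carrier control wells set as 100% viability.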 Particulars: SKBR3 Her2 protein level, 18-24 h, measured here: SKBR3 viability, ATP luminescence, at 10 µM. On the technique in general: In Alpha technology, singlet oxygen from a donor bead excites a nearby acceptor bead.
One may read the viability as a read-out of living cells in per cent, often relative to untreated cells. As for `CCOC(=O)c1nnc2cc(-c3ccc(Br)cc3)nn2c1C`, the viability came to 76.5%. For the compound `COc1cccc(C(=O)Nc2c(C(N)=O)oc3ccccc23)c1`, the viability stood at 86.5%.

Take `CCn1c(CNc2ccc(OC)cc2)nnc1SCC(=O)c1ccc(OC)cc1`: the viability is 110%. Consider `COc1ccc(Br)cc1C1N2CC3(C)CN1CC(C)(C2)C3=O` (centres undefined), for which the viability was 114%. Regarding `CCOC(=O)c1sc(NC(=O)CSc2n[nH]c(-c3ccccc3)n2)c(C#N)c1C`, the viability came out at 122%.

As for `CCOC(=O)N1CCN(CCC(=O)c2ccc(Cl)cc2)CC1`, the viability was determined as 106%. As to `CCOC(=O)c1c(C)oc2c1c(C(c1ccncc1)N1CCOCC1)c(O)c1ccccc12` (centres undefined), the viability was found to be 104%. Take `Cc1c(NC(=O)c2ccc(=O)oc2)c(=O)n(-c2ccccc2)n1C`: the viability came out at 96.5%. Consider `CCOc1ccccc1-n1nnnc1SCC(=O)Nc1cc2oc3ccccc3c2cc1OC`, for which the viability was determined as 68.5%. To `CC1=C(C(=O)OC2CCCCC2)C(c2ccc(C)o2)C2=C(CC(C)(C)CC2=O)N1` (centres undefined) belongs 77.5%. Under `Cc1nc2ccccc2c(=O)n1NC(=O)c1c(O)c2c(n(CC(C)C)c1=O)CCCC2` stands 88.5%. As for `COc1ccc(C2=NOC(C(=O)Nc3cc(Br)ccc3O)C2)cc1OC` (centres undefined), the viability was determined as 108%. Consider `Cc1ccc(NC(=O)c2oc3ccc(S(=O)(=O)N4CCOCC4)cc3c2C)cc1C`, for which the viability turned out to be 91%. Under `Cc1nn(-c2nc3ccccc3s2)c(C)c1Oc1ccccc1O` stands 102%; under `Cc1ccc(S(=O)(=O)c2cc3c(=O)n4ccccc4nc3n(CC3CCCO3)c2=N)cc1C` (centres undefined), 83%. With `Cc1ccc(C)c(S(=O)(=O)C(C#N)c2nc3ccccc3nc2N2CC(C)OC(C)C2)c1` (centres undefined), the viability was determined as 91%. Take `COC(=O)c1ccccc1S(=O)(=O)N(Cc1cc2cc3c(cc2[nH]c1=O)OCO3)C1CCCCC1`: the viability was determined as 83%. With `CC(C)C(=O)Nc1ccc(C(=O)NCc2cccnc2)cc1`, the viability was found to be 107%.

As for `C=C(c1ccc(O)cc1)c1ccc(O)cc1`, the viability turned out to be 105%. Under `Cc1ccc2c(c1)c1c(n2CC(O)Cn2c(C)nc3ccccc32)/C(=N\O)CCC1` (centres undefined) stands 108%; under `C=CCn1c(COc2ccc(Cl)cc2)nnc1SCC(=O)N1CC(=O)Nc2ccccc21`, 92%. As for `CCC(Sc1nc2n[nH]c(C)c2c(=N)n1-c1cc(Cl)ccc1C)C(=O)N1CCOCC1` (centres undefined), the viability was determined as 92.5%. `CCOC(=O)c1ccc(N2C(=O)CC(Sc3nnc(C)s3)C2=O)cc1` (centres undefined): the viability turned out to be 103%. Consider `N#CC1=C(N)n2c(s/c(=C\c3ccco3)c2=O)=C(C#N)C1c1ccco1` (centres undefined), for which the viability stood at 100%. Turning to `COc1ccc(N2CCN(Cc3cc(=O)oc4cc(C)c(Cl)c(C)c34)CC2)cc1`, the viability is 93.5%. With `Cc1ccc(S(=O)(=O)N2CCOCC2)cc1C(=O)Nc1ccc(-c2cn3ccsc3n2)cc1`, the viability amounted to 80%. Turning to `CCCCCCc1ccc(-c2ncc(N)cn2)cc1`, the viability came to 97%.

Take `COc1cc(-c2noc(-c3ccccc3C(=O)NCc3ccco3)n2)cc(OC)c1OC`: the viability is 79%.

`Cc1ccc2nc(NC(=O)C3CCN(S(=O)(=O)c4cccc5nsnc45)CC3)sc2c1`: the viability was found to be 85.5%. Turning to `CCOC(=O)c1sc(Nc2nc3c(OC)cccc3s2)nc1C`, the viability stood at 81.5%. Regarding `CC(=O)c1ccccc1Oc1nc(CN2CCOCC2)nc2scc(-c3cccs3)c12`, the viability turned out to be 87.5%.

`CCn1c2ccccc2c2cc(NC(=O)Cc3ccc(S(=O)(=O)N4CCOCC4)s3)ccc21`: the viability was determined as 83%. To `Cc1[nH]nc(N=CC2=C(O)CC(C)(C)CC2=O)c1-c1ccc(Cl)cc1` belongs 94.5%; to `N#CC(C(=O)C1CCCCC1)c1nc2ccccc2[nH]1` (centres undefined), 91.5%. Regarding `O=C(CSc1nnc2scc(-c3ccccc3)n12)Nc1nsc(-c2ccccc2)n1`, the viability worked out at 82.5%. `CC(C)(C)n1nnnc1C(c1ccccc1)N1CCc2ccccc2C1` (centres undefined): the viability was 107%. `CCc1cc2c(=O)c(-c3nc4ccccc4[nH]3)coc2cc1OC(=O)N1CCOCC1`: the viability is 100%. `O=C(Nc1sc2c(c1C(=O)NCc1ccco1)CCCC2)c1ccc2c(c1)OCO2`: the viability was 89.5%. Take `Cc1cccc(N2CCN(C(=O)c3ccc(NS(=O)(=O)c4c(C)noc4C)cc3)CC2)c1C`: the viability was determined as 98%.
